High-throughput results deposited in PubChem by National Center for Advancing Translational Sciences (NCATS).
Compounds with a hit are over-represented: about 0.62% of the library has one in this group of screens.
Akt phos inh – inhibitors of Akt phosphorylation. Neuro2A IGF-stimulated pAkt S473 HTRF, 20 min; hits give low values. activity change, % for hits at 50 µM. 360,000 compounds, 0.32% hits. AID 651550; in the data active = activity change below about -80%; inconclusive = mostly about -51% to -80%; also: % is scaled to controls: 0 for no effect and ±100 for the full control effect
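Neuro2A cells (4,500/well, DMEM with 0.5% FBS) were treated with compound at a single 50 µM final concentration, stimulated with 6 nM IGF for 20 min at 37 °C, and lysed. Phospho-Akt Ser473 was read by HTRF as 665/615 ratio ×10^4.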
p53 reactivation – mutant p53 re-activation in reporter cells | H1299 p53-A138V BP100-luciferase reporter, luminescence, 24 h | Potency, µM (titrated, usually from 92.2 µM), inactives show top-dose activity change, positive = activation, most hits filed as activators | 320,000 compounds, 0.063% hits | AID 504706; active = well fitted activation curve with a large enough effect; inconclusive = small, poorly fitted or top-dose-only effect; inactive = no such curve, though single readings can be large or run the other way; also: potency is read from the fitted curve at half-maximal effect; % of control where 0% means no effect; nearly all actives have a fitted effect of over 45% in size
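p53-null H1299 cells stably carrying temperature-sensitive p53-A138V and a BP100-luciferase reporter were pinned with compounds (4-point, 1:5 series) and held 24 hrs at 37 deg C. Luminescence was read 10 min after detection reagent.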
Rango release inh – prevents RanGTP from dissociating the Rango-importin beta complex; O95149+P62826; Biochemical FRET Rango-importin beta, RanGTP-induced dissociation; Potency, µM (highest dose often 46.1 µM), inactives show top-dose activity change, negative = inhibition; 340,000 compounds, 0.071% hits; AID 540253; also: potency is read from the fitted curve at half-maximal effect; % of control where 0% means no effect; nearly all actives have a fitted effect of over 45% in size
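FRET read at 45 min, room temperature: inhibitors block the CFP/YFP signal rise when RanGTP (0.6 uM Ran, 2 mM GTP, 0.2 uM RCC1) frees Rango (0.1 uM) from importin beta (0.25 uM). Pre-read after 5 min compound exposure flags interference.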
TSHR antagonist – blocks TSH signaling through the human TSH receptor; P16473; TSHR-expressing cells, TSH-stimulated cAMP HTRF, 2 h; hits give low values; 330,000 compounds, 0.2% hits; activity change, negative = inhibition, % at 11.5 µM;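 active = activity change below a set negative limit, meaning inhibition stronger than a set level, cut at about -70% in these data; inconclusive = activity change between two set negative limits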; also: % is scaled to controls: 0 for no effect and ±100 for the full control effect
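Read-out is FRET at 665 nm (cryptate excitation 337 nm) from a cryptate-tagged anti-cAMP antibody, competed by cell cAMP against cAMP-d2. Compounds are tested on freshly harvested TSHR cells challenged with 4nM TSH (EC80) for 2 hours at 37 deg C.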
Rango-impB inh – inhibitors of Rango-importin beta complex formation | Rango CFP/YFP FRET sensor + importin beta, 45 min | Potency, µM (titrated, usually from 92.2 µM), for the others: top-dose inhibition of complex formation | 340,000 compounds, 0.031% hits;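 also: potency is read from the fitted curve at half-maximal effect; 0% = DMSO wells and 100% = buffer wells lacking importin beta; nearly all actives have a fitted effect of over 15% in size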
Target sequence (Q14974 whole entry, looked up): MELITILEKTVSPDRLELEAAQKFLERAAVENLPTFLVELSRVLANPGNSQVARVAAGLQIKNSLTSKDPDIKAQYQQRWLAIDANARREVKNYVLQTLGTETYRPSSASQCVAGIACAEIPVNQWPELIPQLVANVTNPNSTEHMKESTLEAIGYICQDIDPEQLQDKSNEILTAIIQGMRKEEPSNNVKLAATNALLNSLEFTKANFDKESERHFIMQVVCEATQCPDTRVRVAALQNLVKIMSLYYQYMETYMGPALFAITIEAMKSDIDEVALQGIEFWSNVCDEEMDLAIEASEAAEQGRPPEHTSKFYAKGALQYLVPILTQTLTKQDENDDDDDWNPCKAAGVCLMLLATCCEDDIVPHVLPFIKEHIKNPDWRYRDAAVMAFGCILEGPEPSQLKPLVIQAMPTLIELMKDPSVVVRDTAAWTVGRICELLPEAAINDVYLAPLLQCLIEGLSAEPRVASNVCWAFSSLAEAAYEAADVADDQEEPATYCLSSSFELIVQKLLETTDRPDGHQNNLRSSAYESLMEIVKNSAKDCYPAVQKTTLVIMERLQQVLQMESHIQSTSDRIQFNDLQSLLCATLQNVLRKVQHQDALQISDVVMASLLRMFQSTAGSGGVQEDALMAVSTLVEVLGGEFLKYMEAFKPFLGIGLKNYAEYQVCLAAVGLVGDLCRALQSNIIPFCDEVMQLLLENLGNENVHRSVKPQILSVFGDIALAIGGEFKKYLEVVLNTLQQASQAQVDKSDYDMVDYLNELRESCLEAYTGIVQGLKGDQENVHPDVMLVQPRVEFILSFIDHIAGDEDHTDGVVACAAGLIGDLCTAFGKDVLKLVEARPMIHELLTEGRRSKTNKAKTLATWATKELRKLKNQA
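FRET biosensor Rango (snurportin 1 IBB between N-terminal EYFP and C-terminal Cerulean), 50 nM in PBS/1 mM DTT/0.02% Tween-20/0.1% BSA, preincubated 5 min RT with compound; 0.125 microM importin beta added, 45 min RT, CFP/YFP FRET ratio read.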
* = called active by the depositor; ! = not active in a repeat; [ ] = another dose, or the depositor's remark. Unless noted, calls follow the shape of the full dose curve.

`O=C(O)Cc1csc2ccccc12` gave Akt phos inh -126%*, p53 reactivation 6%, Rango release inh 1%, TSHR antagonist 2 and Rango-impB inh 2%.
`COc1ccc(-c2nsc(SCC(=O)Nc3cc(C)on3)n2)cc1` gave Akt phos inh -81%*, p53 reactivation 0%, Rango release inh -13%, TSHR antagonist -4 and Rango-impB inh 1%.
For COc1ccc(-c2csc(NC(=O)CSc3nc(SC)ns3)n2)cc1 the results were Akt phos inh inactive, p53 reactivation inconclusive, Rango release inh inconclusive, TSHR antagonist -74* and Rango-impB inh 1%.
For Cc1ccc(C(=O)Nc2nc(-c3ccc(F)cc3)cs2)o1 the results were Akt phos inh inactive, p53 reactivation 4%, Rango release inh -8%, TSHR antagonist -121* and Rango-impB inh -5%.
Cc1cc(NC(=O)CSc2ccc(-c3nc4cc(C)c(C)cc4[nH]3)cn2)no1 was read as p53 reactivation inconclusive, Rango release inh inconclusive, TSHR antagonist 42 and Rango-impB inh -2%.
Screening N#CC1=C(N)N2C(=C(C#N)C1c1ccc(Br)cc1)Nc1ccccc12 (configuration not stated) returned Akt phos inh inactive, p53 reactivation 25%, Rango release inh inconclusive, TSHR antagonist -79* and Rango-impB inh inconclusive.
`CCOC(=O)CN1C(=O)C(C)(C)Oc2ccc(C(=O)NC(C)(C)CC)cc21` gave Akt phos inh -111%*, p53 reactivation -36%, Rango release inh 0%, TSHR antagonist 3 and Rango-impB inh -5%.
`COC(=O)C1=C(C)NC(C)=C(C(=O)OC(C)(C)CN(C)CCC(c2ccccc2)c2ccccc2)C1c1cccc([N+](=O)[O-])c1` (configuration not stated) gave TSHR antagonist -6.
CCN(CC)S(=O)(=O)c1ccc(Cl)c(C(=O)Nc2nncs2)c1 was read as Akt phos inh -103%*, p53 reactivation -2%, Rango release inh 4%, TSHR antagonist -9 and Rango-impB inh 1%.
Screening Cc1ccnc(NC(=O)CN(C)S(=O)(=O)c2cccc3nsnc23)c1 returned Akt phos inh inactive, p53 reactivation 2%, Rango release inh 2%, TSHR antagonist -13 and Rango-impB inh 2%.
For O=C(c1sc2ccccc2c1Cl)N(Cc1ccccc1)C1CCS(=O)(=O)C1 (configuration not stated) the results were Akt phos inh inactive, p53 reactivation -7%, Rango release inh -1%, TSHR antagonist 16 and Rango-impB inh -1%.
For O=C1CC(c2ccc(F)cc2)c2cc3c(cc2N1)CCC3 (configuration not stated) the results were Akt phos inh inactive, p53 reactivation inconclusive, Rango release inh 0%, TSHR antagonist 5 and Rango-impB inh -3%.
Screening CCCCN(C(=O)CSc1nnc(-c2ccccc2)o1)c1c(N)n(CCC)c(=O)[nH]c1=O returned Akt phos inh inactive, p53 reactivation 4%, Rango release inh 8%, TSHR antagonist 2 and Rango-impB inh -6%.
For CCC1CCCCN1CCCNC(=O)CN1C(=O)COc2ccc(S(=O)(=O)N3CCC(C)CC3)cc21 (configuration not stated) the results were Akt phos inh inactive, p53 reactivation 26%, Rango release inh 2%, TSHR antagonist 2 and Rango-impB inh 0%.
Screening COc1ccccc1N1CCN(C(=O)CCCN2C(=O)c3cccc4cccc(c34)C2=O)CC1 returned Akt phos inh inactive, p53 reactivation 2%, Rango release inh 2%, TSHR antagonist -72* and Rango-impB inh -2%.
Screening CCCCNc1c(-c2ccc(SC3CCCCC3)c(OC)c2)nc2ccc(C)cn12 returned Akt phos inh inactive, p53 reactivation 2%, Rango release inh 7.3µM*, TSHR antagonist -7 and Rango-impB inh inconclusive.
For COC(=O)C1=NN(c2ccccc2)C2(S1)SC(C(C)=O)=C(C)N2c1ccccc1 (configuration not stated) the results were Akt phos inh -138%*, p53 reactivation -2%, Rango release inh 10%, TSHR antagonist -12 and Rango-impB inh -2%.
For CC(O)CNc1nc2c(c(=O)n(C)c(=O)n2C)n1CCc1ccccc1 (configuration not stated) the results were Akt phos inh -112%*, p53 reactivation -12%, Rango release inh 5%, TSHR antagonist -5 and Rango-impB inh inconclusive.
CC(=O)Oc1cccc(N2C(=O)c3cccc4c([N+](=O)[O-])ccc(c34)C2=O)c1 was read as Akt phos inh inactive, Rango release inh 1.8µM*[inhibitor], TSHR antagonist inconclusive and Rango-impB inh inconclusive.
Screening COCCOC(=O)C1=C(C)NC(C)=C(C(=O)OC/C=C/c2ccccc2)C1c1cccc([N+](=O)[O-])c1 (configuration not stated) returned TSHR antagonist -13.
For Cc1ccc(SCCCn2cncn2)cc1 the results were Akt phos inh -111%*, p53 reactivation 3%, Rango release inh -13%, TSHR antagonist 6 and Rango-impB inh 2%.
COc1cccc(CN(C)C(=O)c2cc(S(=O)(=O)NC3CCCCC3)ccc2C)c1 was read as Akt phos inh inactive, p53 reactivation -1%, Rango release inh -9% and Rango-impB inh -2%.
For CCCCCCC[C@@H](C/C=C/CCC(=O)N(C)C/C(=C/Cl)C/C(=C\C(=O)N1CC(OC)=CC1=O)OC)OC the results were Akt phos inh inactive, p53 reactivation 32µM*, Rango release inh -1%, TSHR antagonist 11 and Rango-impB inh -4%.
Screening Cc1cc(N2CCOCC2)nc(-c2ccccc2O)n1 returned Akt phos inh inactive, p53 reactivation 2%, Rango release inh 2%, TSHR antagonist -10 and Rango-impB inh 0%.
For CCn1c(CO)nc2c1c(=O)[nH]c(=O)n2Cc1ccccc1 the results were Akt phos inh inactive, p53 reactivation -6%, Rango release inh 10%, TSHR antagonist 2 and Rango-impB inh 1%.
Cc1ccc2nc(NC(=O)CN(C)S(=O)(=O)c3cccc4nsnc34)sc2c1 was read as Akt phos inh -101%*, p53 reactivation -9%, Rango release inh 14%, TSHR antagonist -6 and Rango-impB inh -3%.
CC(=O)c1ccc(N=Cc2c(O)n(-c3cc(Cl)ccc3N3CCOCC3)c(=O)c3ccccc23)cc1 was read as Akt phos inh -120%*, p53 reactivation -4%, Rango release inh inconclusive, TSHR antagonist 11 and Rango-impB inh inconclusive.
COc1ccc(NS(=O)(=O)c2cc(NC(=O)C3=NN(c4ccccc4)C(=O)CC3)ccc2C)cc1 was read as Akt phos inh inactive, Rango release inh 1% and Rango-impB inh -3%.
CC(OC(=O)c1cc(=O)[nH]c2ccccc12)C(=O)N1C(C)CCCC1C (configuration not stated) was read as Akt phos inh inactive, p53 reactivation 4%, Rango release inh -15%, TSHR antagonist -4 and Rango-impB inh inconclusive.
Screening COc1ccc(-c2nnc(SCC(=O)OC3CCCCC3)o2)cc1OC returned Akt phos inh -117%*, p53 reactivation 6%, Rango release inh 6%, TSHR antagonist -4 and Rango-impB inh -3%.
